According to the supplement of paper PMC12645437, “Orthogonal IMiD-Degron Pairs Induce Selective Protein Degradation in Cells” (ACS Chemical Biology, 2025):
Whole data set: some 8,300 sequences, median “log2 fold change of degron read counts, EGFP-low vs EGFP+ sorted cells (limma voom), compound-induced degradation” near -1.1, cut for the highest 2% near 3.2. Many of the other results were omitted from the sample, so the highest values are more common in it than they were.

T1: CRBN, Q96SW2
T1 chain: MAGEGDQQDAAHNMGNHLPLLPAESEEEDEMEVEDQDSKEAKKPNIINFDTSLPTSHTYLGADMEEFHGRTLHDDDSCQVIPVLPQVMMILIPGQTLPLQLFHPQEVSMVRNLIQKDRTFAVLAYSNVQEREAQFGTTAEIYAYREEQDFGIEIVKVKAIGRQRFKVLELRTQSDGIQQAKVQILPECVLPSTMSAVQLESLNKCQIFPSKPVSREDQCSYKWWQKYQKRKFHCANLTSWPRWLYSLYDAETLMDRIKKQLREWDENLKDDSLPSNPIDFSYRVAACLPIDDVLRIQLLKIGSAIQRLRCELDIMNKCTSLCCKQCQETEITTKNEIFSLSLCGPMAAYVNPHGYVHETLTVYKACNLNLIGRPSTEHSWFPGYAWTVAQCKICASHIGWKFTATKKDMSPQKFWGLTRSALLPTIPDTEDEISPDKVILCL


Molecular target: T1, CRBN, Q96SW2
Test: log2 fold change of degron read counts, EGFP-low vs EGFP+ sorted cells (limma voom), compound-induced degradation; higher = more compound-induced degradation of the degron-EGFP fusion; degrons are variants of IKZF1/3 zinc finger 2; compound dose not given here
Settings: Jurkat, 18 h
[1] = compound: compound 19 (5-tert-butyl-thalidomide)
[2] = compound: compound 22 (5-morpholino-thalidomide)
[3] = compound: compound 33 (diphenyl IMiD analogue)
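Further: pooled lentiviral library of zinc finger degron-EGFP fusions in mCherry-positive Jurkat cells, FACS-sorted after compound exposure, with degron abundance counted by next-generation sequencing.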

Sequence | log2 fold change of degron read counts [1] | log2 fold change of degron read counts [2] | log2 fold change of degron read counts [3] | log2 fold change of degron read counts (compound: thalidomide)
FRCEICGRIFTQKGNLLRHIKL [46F_47R_49E_50I_52G_53R_54I_55F_67L_, Q9UKT9] | -2.12 | -2.31 | -0.593 | -0.94
FSCNQCGAVFTQKGNLLRHIKL [46F_47S_49N_50Q_52G_53A_54V_55F_67L_, Q9UKT9] | -1.79 | -1.84 | -0.0126 | -1.8
FMCEVCGAKFTQKGNLLRHIKL [46F_47M_49E_50V_52G_53A_54K_55F_67L_, Q9UKT9] | 0.0707 | -0.168 | 0.454 | 0.604
FQCEVCGAKFTQKGNLLRHIKL [46F_47Q_49E_50V_52G_53A_54K_55F_67L_, Q9UKT9] | 0.414 | 2.98 | 0.135 | 3.4
FSCEVCGAKFTQKGNLLRHIKL [46F_47S_49E_50V_52G_53A_54K_55F_67L_, Q9UKT9] | 3.08 | 1.75 | -0.985 | 1.45
FDCEVCGAKFTQKGNLLRHIKL [46F_47D_49E_50V_52G_53A_54K_55F_67L_, Q9UKT9] | 1.57 | -0.744 | -2.09 | 0.993
FGCEVCGAKFTQKGNLLRHIKL [46F_47G_49E_50V_52G_53A_54K_55F_67L_, Q9UKT9] | 3.69 | 1.3 | -1.12 | 1.16
FICEVCGAKFTQKGNLLRHIKL [46F_47I_49E_50V_52G_53A_54K_55F_67L_, Q9UKT9] | -0.59 | 2.35 | 0.972 | 2.68
FKCEVCGAKFTQKGNLLRHIKL [46F_47K_49E_50V_52G_53A_54K_55F_67L_, Q9UKT9] | -1.41 | -3.28 | -3.54 | -1.57
FLCEVCGAKFTQKGNLLRHIKL [46F_47L_49E_50V_52G_53A_54K_55F_67L_, Q9UKT9] | 0.27 | -1.55 | -0.283 | 1.49
FWCEVCGAKFTQKGNLLRHIKL [46F_47W_49E_50V_52G_53A_54K_55F_67L_, Q9UKT9] | 3.74 | 3.86 | 1.64 | 1.54
FACEVCGAKFTQKGNLLRHIKL [46F_47A_49E_50V_52G_53A_54K_55F_67L_, Q9UKT9] | 3.92 | 2.02 | -1.57 | 0.889
FECEVCGAKFTQKGNLLRHIKL [46F_47E_49E_50V_52G_53A_54K_55F_67L_, Q9UKT9] | 0.451 | -1.55 | -0.965 | 2.59
FRCEVCGAKFTQKGNLLRHIKL [46F_47R_49E_50V_52G_53A_54K_55F_67L_, Q9UKT9] | -0.518 | -0.4 | 0.471 | 1.09
FYCPQCGAHFTQKGNLLRHIKL [46F_47Y_49P_50Q_52G_53A_54H_55F_67L_, Q9UKT9] | 0.451 | 1.45 | 1.13 | -0.932
FFCPQCGAEFTQKGNLLRHIKL [46F_47F_49P_50Q_52G_53A_54E_55F_67L_, Q9UKT9] | -0.388 | -1.02 | -0.943 | -1.93
FMCPQCGAEFTQKGNLLRHIKL [46F_47M_49P_50Q_52G_53A_54E_55F_67L_, Q9UKT9] | -2.82 | -2.55 | 0.714 | -1.49
FACEICGHVFTQKGNLLRHIKL [46F_47A_49E_50I_52G_53H_54V_55F_67L_, Q9UKT9] | -2.8 | -3.22 | -3.16 | -2.72
FKCPVCGAYFTQKGNLLRHIKL [46F_47K_49P_50V_52G_53A_54Y_55F_67L_, Q9UKT9] | -2.09 | -2.57 | -2.35 | -1.29
FDCDVCGADFTQKGNLLRHIKL [46F_47D_49D_50V_52G_53A_54D_55F_67L_, Q9UKT9] | -3.06 | -3.05 | -2.88 | -2.92
FGCDVCGAVFTQKGNLLRHIKL [46F_47G_49D_50V_52G_53A_54V_55F_67L_, Q9UKT9] | -0.0514 | -0.272 | 0.863 | -1.24
FICNQCGADFTQKGNLLRHIKL [46F_47I_49N_50Q_52G_53A_54D_55F_67L_, Q9UKT9] | -3.68 | -3.02 | -3.36 | -3.07
FHCEVCGAKFTQKGNLLRHIKL [46F_47H_49E_50V_52G_53A_54K_55F_67L_, Q9UKT9] | 2.92 | 1.93 | -0.596 | 0.387
FNCEVCGAKFTQKGNLLRHIKL [46F_47N_49E_50V_52G_53A_54K_55F_67L_, Q9UKT9] | 1.99 | 0.318 | -2.12 | 0.139
FCCEVCGAKFTQKGNLLRHIKL [46F_47C_49E_50V_52G_53A_54K_55F_67L_, Q9UKT9] | 3.23 | 2.43 | -0.571 | 2.71
FVCEVCGAKFTQKGNLLRHIKL [46F_47V_49E_50V_52G_53A_54K_55F_67L_, Q9UKT9] | 0.611 | 1.89 | 0.0419 | 2.73
FYCEVCGAKFTQKGNLLRHIKL [46F_47Y_49E_50V_52G_53A_54K_55F_67L_, Q9UKT9] | 3.48 | 3.66 | 1.65 | 1.54
FFCEVCGAKFTQKGNLLRHIKL [46F_47F_49E_50V_52G_53A_54K_55F_67L_, Q9UKT9] | 3.53 | 3.42 | 1.26 | 1.64
